{
  "source": "PubChem BioAssay",
  "data": [
    {"molecular_target": "Follistatin (Homo sapiens) (UniProt P19883)", "sequence (P19883 whole entry, looked up)": "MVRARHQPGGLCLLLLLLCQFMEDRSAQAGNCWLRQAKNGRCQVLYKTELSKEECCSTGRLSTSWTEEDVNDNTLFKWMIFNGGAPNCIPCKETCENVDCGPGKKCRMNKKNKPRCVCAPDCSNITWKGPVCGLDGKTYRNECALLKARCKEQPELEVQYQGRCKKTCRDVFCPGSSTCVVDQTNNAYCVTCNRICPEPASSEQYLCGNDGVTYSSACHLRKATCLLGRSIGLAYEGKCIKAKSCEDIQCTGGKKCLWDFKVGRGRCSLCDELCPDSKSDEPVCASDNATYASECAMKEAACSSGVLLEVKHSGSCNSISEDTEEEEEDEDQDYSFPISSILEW", "test": "FST protein binding to printed compounds – biochemical, small-molecule microarray, 635/667 nm fluorescence, primary screen (AID 1132)", "conditions": "635 nm fluorescence, higher = more signal", "values": [
      {"molecule": "CC(C)=CCN[C@H](CO)c1ccccc1", "composite z-score": 0.546},
      {"molecule": "CCCC#C[Si](O[C@H](CC)c1cn(Cc2cccc(Cl)c2)nn1)(C(C)C)C(C)C", "composite z-score": 0.357},
      {"molecule": "C=CCOC(=O)[C@H]1[C@@H]2C(=O)O[C@@H](c3ccccc3)[C@@H](c3ccccc3)N2[C@@H](c2ccc(OCCOC(=O)[C@H]3C[C@H]4C(=O)N[C@@H](CCCCNC(C)=O)C(=O)N4[C@H]3c3cccc(OCCO)c3)cc2)[C@]12C(=O)Nc1ccccc12", "composite z-score": 1.31},
      {"molecule": "C=C(COC)/C(=C/C[C@@H](OC(=O)c1ccncc1)c1ccc(CO)o1)c1cc(C(=O)OC)ccc1OC", "composite z-score": 1.46},
      {"molecule": "CC(C)C(=C=CC[C@@H](O)c1ccc(OCCO)cc1)C[C@@H](O)COCc1ccccc1", "composite z-score": 1.36},
      {"molecule": "CCCCCCc1nc(-c2cc(C)c(OC)c(C)c2)cc2c1[Si](C(C)C)(C(C)C)OC2", "composite z-score": 0.578},
      {"molecule": "COc1cc2c(cc1O)C(C1CC1)N(Cc1sc3ccccc3c1Cl)CC2", "note": "(configuration not stated)", "composite z-score": 0.439},
      {"molecule": "COCCOC(=O)N1C(=O)[C@@]2(c3cc(C#CCC(C(=O)OC)C(=O)OC)ccc31)[C@H](C(=O)N1CCN(c3ncccn3)CC1)[C@H]1C(=O)O[C@H](c3ccccc3)[C@H](c3ccccc3)N1[C@@H]2c1ccccc1OCCO", "composite z-score": 1.38},
      {"molecule": "C[C@H]1NC(=O)[C@@]23C(=O)N[C@@H](Cc4ccccc4)C2[C@H](C)[C@@]2(C)O[C@H]2C3/C=C/C/C=C\\CNC(=O)[C@@H]2CCCN2C1=O", "note": "(some centres not stated)", "composite z-score": 1.05},
      {"molecule": "CCOC(=O)C[C@H]1[C@H](OC(=O)c2ccc(C(=O)c3ccccc3)cc2)[C@@H](NC(=O)c2ccc3ccccc3n2)c2cc(OCCCO)ccc2N1C(=O)c1ccccc1", "composite z-score": 0.559},
      {"molecule": "CCCC[C@@H]1C[C@H]1[C@@H](NC(=O)c1cccs1)c1ccc(-c2ccccc2)cc1", "composite z-score": 0.552},
      {"molecule": "COC(=O)[C@@]1(Cc2ccc(OC)cc2)[C@H]2c3cc(C(=O)N4CCCC4)n(Cc4ccc(O)c(OC)c4)c3C[C@H]2CN1C(=O)c1ccccc1", "composite z-score": 0.379},
      {"molecule": "[N-]=[N+]=NCc1ccccc1C[C@]1(C(N)=O)COC(c2ccc(OCCCO)cc2)=N1", "composite z-score": 1.24},
      {"molecule": "C=C(COC)C(=O)CC[C@@H](OC(C)=O)c1ccc(CO)o1", "composite z-score": 1.33},
      {"molecule": "O=C1c2ccccc2[C@](Cc2ccccc2I)(C(=O)NCCN2CCOCC2)[C@H](c2ccc(CO)cc2)N1Cc1ccccc1Cl", "composite z-score": 1},
      {"molecule": "COCCCNC(=O)[C@]1(CCC(=O)OC(C)(C)C)N=C(c2ccc(OCCCO)cc2)O[C@@H]1c1ccccc1CN=[N+]=[N-]", "composite z-score": 1.28},
      {"molecule": "C=CCNC(=O)[C@@H]1[C@H]2C(=O)O[C@H](c3ccccc3)[C@H](c3ccccc3)N2[C@H](c2ccc(OCCO)cc2)[C@@]12C(=O)Nc1ccc(C#CCC(C(=O)OC)C(=O)OC)cc12", "composite z-score": 0.85},
      {"molecule": "COc1cc2c(cc1OC)CN(C(=O)[C@@H]1[C@H]3C(=O)O[C@H](c4ccccc4)[C@H](c4ccccc4)N3[C@H](c3ccccc3OCCO)[C@@]13C(=O)Nc1ccc(C#CCCO)cc13)CC2", "composite z-score": 1.27},
      {"molecule": "C=CCC(OC(C)=O)[C@@H]1[C@@H](N(Cc2cc3ccccc3o2)C(=O)c2cccc3ccccc23)c2cc(OCCCO)ccc2N1C(=O)c1ccc(-c2ccccc2)cc1", "note": "(some centres not stated)", "composite z-score": 0.791},
      {"molecule": "COC(=O)[C@@]1(Cc2ccc(F)cc2)[C@H]2c3cc(C(=O)N4CCCC4)n(CCCNc4ncc(C(F)(F)F)cc4Cl)c3C[C@H]2CN1C(=O)c1ccccc1", "composite z-score": -0.0084},
      {"molecule": "CC(C)N1C(=O)c2ccccc2[C@](C)(C(=O)NCCN2CCOCC2)[C@@H]1c1ccc(CO)cc1", "composite z-score": 0.897},
      {"molecule": "CC(C)C(=C=CC[C@@H](O)c1ccc(OCCO)cc1)C[C@@H](O)c1ccccn1", "composite z-score": 1.58},
      {"molecule": "CO[C@H]1O[C@H](CO)[C@@H](OC(=O)Nc2ccc(Oc3ccccc3)cc2)[C@H](OC(=O)Nc2ccc3c(c2)OCO3)[C@H]1OC(=O)Nc1ccc2c(c1)OCO2", "composite z-score": 1.34},
      {"molecule": "C=CCOC(=O)[C@H]1[C@@H]2C(=O)O[C@@H](c3ccccc3)[C@@H](c3ccccc3)N2[C@@H](c2ccc(OCCOC(=O)[C@@H]3C[C@@H]4C(=O)N[C@@H](CC(C)C)C(=O)N4[C@@H]3c3ccc(O)cc3)cc2)[C@]12C(=O)Nc1ccccc12", "composite z-score": 1.39},
      {"molecule": "O=C(c1ccccc1)N1C(=O)[C@]2(COC(c3ccc(OCCCO)cc3)=N2)Cc2ccccc21", "composite z-score": 1.4},
      {"molecule": "CCCc1cc2c(n1Cc1cc(F)cc(F)c1)C(C)C1CN(C(=O)c3ccccc3)C(C)(C(=O)OC)C21", "note": "(configuration not stated)", "composite z-score": 0.542},
      {"molecule": "O=C(c1ccccc1)N1C(=O)[C@@]2(Cc3ccccc31)N=C(c1ccc(OCCCO)cc1)O[C@H]2c1ccccc1", "composite z-score": 1.4}
    ]}
  ]
}
